# High-throughput results (PubChem)
# PNC assembly inh = High Content Assay for Compounds that inhibit the Assembly of the Perinucleolar Compartment; AID 2417, 2010; activity change (PNC), negative = inhibition, % at 10 µM; PC3M PTB-GFP, PNC prevalence imaging, 16 h; hits give low values; actives 3.1% (n = 140,000);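 active = readout at or below -70, meaning at least 70% loss of cells showing the perinucleolar compartment, a nuclear body marking cancer cells; inconclusive = readout between -30 and a set limit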;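 also: plate controls were DMSO wells for no effect and camptothecin positive control wells for full effect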
#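 PC3M cells stably expressing PTB-GFP, 750–1000 cells/well, treated 16 h at 37 °C with compound (23 nl of library stock), in duplicate. After paraformaldehyde fixation and Hoechst stain, imaged at 20x; PNC prevalence scored by image analysis.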
# HPGD inh = qHTS Assay for Inhibitors of HPGD (15-Hydroxyprostaglandin Dehydrogenase) | 15-hydroxyprostaglandin dehydrogenase [NAD(+)] (Homo sapiens), P15428 | purified HPGD, NADH fluorescence kinetic, PGE2 substrate | Potency, µM, inactives show top-dose activity change, negative = inhibition, most hits filed as inhibitors | actives 4.3% (n = 150,000) | AID 894, 2007; also: potency is read from the fitted curve at half-maximal effect
#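 NADH formation kinetics: reaction with 30 uM PGE2 and 1 mM NAD+ (final), 20 nM enzyme, Tris-HCl pH 8 with Tween 20, after 15 min compound preincubation at room temperature. Fluorescence change, last versus first of five reads.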
# IMPase Li inh = qHTS Assay for Identifying the Cell-Membrane Permeable IMPase Inhibitors: Potentiation with Lithium; CHO-M1 cells, IP1 TR-FRET (IP-One), carbachol + lithium; Potency, µM (titrated, usually from 59.4 µM), without a hit: at the highest dose activity, negative = IMPase inhibition, actives largely listed as inhibitors; actives 0.35% (n = 210,000); AID 1457, 2008; active = well fitted curve in the direction sought with a large enough effect; inconclusive = small, poorly fitted or top-dose-only effect, or another doubt; inactive = no such curve, though single readings can be large; an effect the other way counts as inactive or inconclusive;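 also: IP1 builds up when IMPase is blocked and the TR-FRET signal falls; potency is read from the fitted curve at half-maximal effect; plate controls were basal vehicle for no effect and high inhibitor control for full effect; nearly all actives have a fitted effect of over 50% in size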
#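 Concentration–response in CHO-M1 cells, lithium-potentiated; 30 min at 37C. IP1 detected by competitive TR-FRET after 10 min lysis at RT. Hill-fitted AC50.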
# ALDH1A1 block = qHTS Assay for Inhibitors of Aldehyde Dehydrogenase 1 (ALDH1A1); Aldehyde dehydrogenase 1A1 (Homo sapiens), P00352; Purified ALDH1A1, NADH fluorescence, propionaldehyde substrate; Potency, µM (highest dose often 75.3 µM), inactives show top-dose activity, negative = inhibition, actives largely listed as inhibitors; actives 7.3% (n = 220,000);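 also: potency is read from the fitted curve at half-maximal effect; plate controls were no enzyme wells and a reference inhibitor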
# NPSR antagonist = qHTS Assay for Antagonists of the Neuropeptide S Receptor: cAMP Signal Transduction; Q6W5P4; CHO-NPSR cells, cAMP TR-FRET, antagonist mode; Potency, µM (doses to about 38.3 µM), for inactives: at the highest dose activity change, negative = inhibition, hits mostly inhibitors; actives 1% (n = 220,000); active = well fitted curve in the direction sought with a large enough effect; inconclusive = small, poorly fitted or top-dose-only effect, or another doubt; inactive = no such curve, though single readings can be large; an effect the other way counts as inactive or inconclusive; also: potency is read from the fitted curve at half-maximal effect; nearly all actives have a fitted effect of over 50% in size
# Target sequence (Q6W5P4 whole entry, looked up): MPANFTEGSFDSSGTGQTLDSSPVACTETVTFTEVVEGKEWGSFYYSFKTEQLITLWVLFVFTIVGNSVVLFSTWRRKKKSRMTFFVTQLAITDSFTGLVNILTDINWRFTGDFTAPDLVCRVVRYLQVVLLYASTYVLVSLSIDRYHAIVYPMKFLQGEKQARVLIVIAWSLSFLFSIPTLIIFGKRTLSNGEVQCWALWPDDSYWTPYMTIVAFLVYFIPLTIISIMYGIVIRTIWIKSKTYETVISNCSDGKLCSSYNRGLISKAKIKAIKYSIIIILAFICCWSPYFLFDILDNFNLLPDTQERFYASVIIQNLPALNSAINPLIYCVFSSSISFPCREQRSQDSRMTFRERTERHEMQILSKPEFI
# IMPase cell inh = qHTS Assay for Identifying the Cell-Membrane Permeable IMPase Inhibitors; Inositol monophosphatase 1 (Rattus norvegicus), P97697; CHO-M1 cells, IP1 accumulation, HTRF TR-FRET ratio; inhibition (IP1 accumulation), % at 46.1 µM; 120,000 tested, under 10 active; AID 901, 2007; active = well fitted curve in the direction sought with a large enough effect in the signal ratio, not every such curve was filed as active; inconclusive = small, poorly fitted or top-dose-only effect, or a change in a side signal; inactive = no such curve, though single readings can be large or run the other way; the % refers to the signal ratio;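 also: cells stimulated with carbachol in lithium chloride buffer; plate controls were DMSO basal wells for no effect and reference inhibitor wells for full effect; higher means more IMPase inhibition seen as more IP1 and lower FRET ratio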
# Target sequence (P97697 whole entry, looked up): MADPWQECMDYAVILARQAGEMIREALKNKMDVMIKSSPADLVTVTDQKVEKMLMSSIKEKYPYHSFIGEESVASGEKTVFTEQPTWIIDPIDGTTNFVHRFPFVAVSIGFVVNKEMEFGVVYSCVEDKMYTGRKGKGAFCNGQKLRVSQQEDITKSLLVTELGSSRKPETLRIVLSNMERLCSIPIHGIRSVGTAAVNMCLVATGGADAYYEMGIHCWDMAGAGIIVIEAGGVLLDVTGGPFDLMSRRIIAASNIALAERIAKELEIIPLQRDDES
#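 The IP-One HTRF competitive assay in carbachol-stimulated CHO-M1 cells quantifies cellular IP1. Compounds spanned up to 46 uM final, and activity is expressed as AC50 from concentration-response fits of the ratio and donor data.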
# * marks the source's active call; other numbers are inactive results; u = inconclusive; x = no result given; [ ] = another dose, or the depositor's remark. Compounds with a hit are over-represented: about 11% of the library has one in this group of screens. Unless noted, calls follow the shape of the dose curve; as a rule, active = well fitted inhibition curve with a large enough effect (not every such curve was filed as active); inconclusive = small, poorly fitted or top-dose-only effect, or another doubt; inactive = no such curve, though single readings can be large or run the other way. Unless noted, % is scaled to controls: 0 for no effect and ±100 for the full control effect.
SMILES,PNC assembly inh,HPGD inh,IMPase Li inh,ALDH1A1 block,NPSR antagonist,IMPase cell inh
CCOc1cc(/C=C2\C(=O)N(c3ccc(C(N)=O)cc3)N=C2C)ccc1OC(=O)c1cccs1,12,7.1µM*,44%[38.3 µM],0.71µM*,u,1
Cc1c(N2C(=O)/C(=C\c3ccc(N(C)C)cc3)N(C)C2=S)c(=O)n(-c2ccccc2)n1C,u,-7%,9%,4.5µM*,-20%,14
CCCCN(CC)Cc1ccc(CNC(=S)Nc2c(C)cc(C)cc2C)o1,x,x,11%,-7%,-37%,x
Cc1nc(-c2ccc(Br)cc2)ccc1C(=O)O,u,-13%,8.9µM*,-1%,-17%,x
C[C@H](CO)NC(=O)[C@H](C)[C@@H]1C[C@@]1(C)[C@@H](NC(=O)OCc1ccccc1)c1ccccc1,5,-20%,0%,0%,-2%,x
C/C=C/c1ccc(OCCCNC)c(OC)c1,-7,-2%,18%[38.3 µM],28µM*,0%[46.1 µM],5
Cc1csc2nc(CSc3nc4ccccc4o3)c(Br)n12,16,14µM*,42%[38.3 µM],22µM*,-28%[46.1 µM],22
CCOC(=O)c1sc(NC(=O)CN(CC(C)C)CC(C)C)c(C(=O)OCC)c1C,-110*,u,29%[38.3 µM],22µM*,-10%[46.1 µM],2
COc1cccc(/C=N/Nc2cc(-n3nc(C)cc3-c3ccccc3)ncn2)c1O,-100*,-11%,13%,18%,14%,x
Cn1c(=O)c(-c2ccc(Cl)cc2)nc2cnc(Oc3cccc(Cl)c3)nc21,x,x,13µM*,-14%,x,x
CCOC(=O)/C=C/C(=O)OCC(=O)Nc1ccc(OC)c(Cl)c1,38,-12%,4%,u,17%,x
COc1ccc(Nc2nc(-c3cc4cccc(OC)c4oc3=O)cs2)cc1,14,-12%,3%,22µM*,-6%,-4
O=C1OC2(CCCCC2)OC(=O)C1=CNc1nc2ccccc2s1,u,-10%,1%[38.3 µM],11µM*,-9%[46.1 µM],-11
Cc1ccc(CN(Cc2ccco2)C(=S)NCC(=O)NCc2cccnc2)cc1,x,x,-6%,u,3%,x
CC(=O)Nn1cc2c(c1-c1ccccc1)c(=O)n(C)c(=O)n2C,-138*,u,-7%[38.3 µM],u,-21%[46.1 µM],-5
CCOC(=O)CC/C(C)=N\N=C1\SC(CC(=O)O)C(=O)N1c1ccccc1 (stereo not drawn),x,x,x,x,-2%,x
CC(C)(C)c1ccc(-c2cn(-c3ccc(Br)cc3)c3[n+]2CCCS3)cc1,x,x,24%,u,10µM*,x
CCCCNC(=O)c1ccccc1NC(=O)c1ccc2c(c1)OCO2,x,x,-1%,0%,-15%,x
O=C(Nc1cccc(F)c1)N1CC=C(n2c(=O)[nH]c3ccccc32)CC1,u,u,-1%,-4%,-17%[46.1 µM],-1
Cc1nnc(SCC(=O)NC(=O)NCc2ccco2)n1Cc1ccccc1,4,-19%,-6%[38.3 µM],-11%,-21%[46.1 µM],2
C=CCn1c(Cc2cccs2)nnc1SCC(=O)Nc1cccc(OC)c1,-5,-4%,-5%[38.3 µM],-2%,5%[46.1 µM],3
C/C(=N\NC(=O)C1COc2ccccc2O1)c1ccccn1 (stereo not drawn),109,-12%,7%,u,11%,x
CC1(C)CC(=O)C2=C(C1)OC(N)=C(C#N)C2C#Cc1ccccc1 (stereo not drawn),-17,13µM*,10%[38.3 µM],1µM*,-18%[46.1 µM],-4
O=C(/C=C/Nc1cccc(C(F)(F)F)c1)c1ccco1,x,x,1%,-11%,-32%,x
CCOC(=O)c1[nH]c2c(c1C)C(=O)CC(c1ccc(OC)c(OC)c1)C2 (stereo not drawn),-20,-1%,-20%[38.3 µM],11%,-2%[46.1 µM],-9
SMILES,PNC assembly inh,HPGD inh,IMPase Li inh,ALDH1A1 block,NPSR antagonist,IMPase cell inh
CCOc1ccc(CSCCNC(=S)Nc2ccccc2)cc1,-92*,-10%,5%,3%,-22%,16
CCOC(=O)C1=C(C)OC(N)=C(C#N)C1c1ccc(O)c(OC)c1 (stereo not drawn),16,-14%,-1%[38.3 µM],8%,-4%[46.1 µM],8
Cc1ccc(-n2nnc3c(=O)n(Cc4cc(C)ccc4C)cnc32)cc1,14,-4%,6%,8%,-12%,-9
CCOC(=O)c1ccc(NC(=O)Cn2ncc(Cl)c(Cl)c2=O)cc1,15,-10%,-5%,28µM*,10µM*,x
Clc1ccc(-c2n[nH]c3c2CCCC3)cc1,x,x,-2%,4%,4%,x
CCC(C)c1ccc(O)c(NC(=S)NC(=O)c2cccnc2)c1 (stereo not drawn),x,x,-9%,32µM*,-9%,x
CC(C)c1nnc(SCC(=O)NC(C)(C)C)n1C,x,x,-1%,2%,-10%,x
Cc1cccc(NC(=O)Cn2nc(C(F)(F)F)cc2C2CC2)c1,-22,-3%,30%[38.3 µM],-1%,-3%[46.1 µM],7
COc1ccc(C2c3c(ccc4ccccc34)Oc3ncn4nc(-c5ccco5)nc4c32)cc1OC (stereo not drawn),-19,u,-4%,9%,14%,-6
O=C(COC(=O)C1CC2C=CC1C2)Nc1ccc2c(c1)OC(F)(F)O2 (stereo not drawn),-100*,-14%,21%,u,2%[46.1 µM],-3
COC(=O)CSc1nnc(-c2ccc(S(=O)(=O)N3CCCC3)cc2)n1C,u,-15%,20%[38.3 µM],u,-3%[46.1 µM],13
O=C(CSc1nc(O)cc(=O)[nH]1)C1CC1,-123*,18µM*,-8%[38.3 µM],u,-20%[7.67 µM],0
Cc1ccccc1-n1nnnc1SCc1ncc(-c2ccccc2)o1,-23,-18%,10%[38.3 µM],10µM*,u,6
O=C(CSc1nnnn1C1CCCC1)Nc1ccccc1N1CCOCC1,x,x,17%,u,2%,x
S=C(Nc1ccc(Cl)cc1)NC1CCN(Cc2ccccc2)CC1,-21,-4%,-5%,4µM*,3%,x
Cc1ccc(C)c(S(=O)(=O)N2C(=S)NC(=O)C2CC(C)C)c1 (stereo not drawn),-5,0%,25%[38.3 µM],-5%,-13%[46.1 µM],10
S=C1SCN(Cc2cccnc2)CN1Cc1cccnc1,x,x,x,14µM*,u,x
Cc1nn(-c2ccccc2)c(Cl)c1/C=C1\SC(=S)NC1=O,u,16µM*,35%[38.3 µM],u,10µM*,5
O=S(=O)(Nc1cccnc1Cl)c1ccc2c(c1)OCCO2,u,-4%,-11%[38.3 µM],6%,-5%[46.1 µM],12
COc1ccc(N(C)C(=O)c2cnc(N3CCN(c4ncccn4)CC3)c3ccccc23)cc1,12,28µM*,-7%[38.3 µM],-7%,-17%[46.1 µM],12
